Compound activity as filed in PubChem BioAssay.
Most compounds without a hit are left out; they make up all but 3.6% or so of the library.
EBV LMP1 NFkB = Epstein-Barr LMP1 NF-kappaB reporter inhibition | LMP1-induced NF-kappaB luciferase reporter cells, luminescence | inhibition, % at 12.5 µM | actives 0.69% (n = 350,000) | AID 504558; in the data active = inhibition above about 41%; inconclusive = no clear call, values can overlap the other calls;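 note: 0% = neutral control wells and 100% = reference inhibitor control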
TROY signal inh = inhibitors of TROY-dependent NF-kB signaling | Q293 LMP1-TROYcd NF-kB luciferase reporter, 4 h | inhibition, % at 10 µM | actives 0.98% (n = 360,000);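 active = compounds whose plate-normalised and pattern-corrected inhibition of the luciferase reporter signal at the single screening dose is 50% or more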
LGR2 antag = blocks bursicon-induced cAMP signaling via Drosophila LGR2 | HEK293 LGR2, CRE-luciferase, bursicon-stimulated, 4 h | inhibition, % at 9.99 µM | actives 0.35% (n = 380,000);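 active = drop in luminescence signal, shown as inhibition above about 50% in the replicate tests, limit read from the data, passing the limit was not always enough; inconclusive = probably only some replicates passing the limit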;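 note: agonist challenge used bursicon conditioned medium at about half maximal strength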
HSF-1 act = increases HSF-1 driven luciferase reporter signal. activation, % at 9 µM. NIH3T3-HGL HSF-1 luciferase reporter, MG132, 8 h; 100% = twice DMSO control signal. actives 1.7% (n = 300,000);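 active = mean replicate activation of at least 50% with a set share of replicates each reaching 50%; inconclusive = only one of those two conditions met; inactive = mean below 50% and too few replicates reaching it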;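 note: 0% = median of the neutral control wells and 100% = twice that signal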
HSF1 inh = HSF1 inhibition | actives 0.77% (n = 300,000) | activity change, negative = inhibition, % at 7.5 µM (by protocol) | AID 2098 | NIH3T3-HGL HSE-luciferase, MG132-induced, luminescence 8 h; stronger effect = lower value;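 active = more than half of replicate wells show activity change below -50%, luminescence cut by over half; inconclusive = some wells, but at most half, below -50%; inactive = no replicate well below -50%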;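 note: luciferase reports HSF-1 transcriptional activity via heat shock element; 0% = median of DMSO wells and -100% = zero luminescence signal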
TWEAK-Fn14 inh = inhibitors of TWEAK-Fn14 interaction signaling. actives 2% (n = 360,000). AID 1159606. inhibition, % at 10 µM. TWEAK-stimulated Fn14 reporter cells, luciferase luminescence, 8 h; in the data active = inhibition above about 50%
The depositor's hits bear a star; ? = inconclusive; . = no result shown.

SMILES	EBV LMP1 NFkB	TROY signal inh	LGR2 antag	HSF-1 act	HSF1 inh	TWEAK-Fn14 inh
CCOc1ccc2nc(NC(=O)COC)sc2c1	1	-26	.	41	24	30
COc1cccc(NC=C2C(=O)OC3(CCCCC3)OC2=O)c1	7	-33	.	59*	28	16
O=C(N[C@@H]1CC[C@H](CCn2cc(C3CCCC3)nn2)O[C@H]1CO)c1cccnc1	.	.	1	.	.	.
Cc1ccc2nc(-c3cc(-c4ccccc4)no3)cn2c1	37	41	.	9	2	79*
Nc1ccc(NC(=O)c2ccco2)c(Cl)c1	-2	-44	-19	56*	18	1
COc1ccc(S(=O)(=O)N(C)C[C@@H]2OCCCC[C@H](C)Oc3ccc(NC(=O)NC(C)C)cc3C(=O)N([C@@H](C)CO)C[C@H]2C)cc1	.	.	-1	.	.	.
O=C(CCN1C(=O)/C(=C/c2cccs2)SC1=S)Nc1ccccc1O	-2	50	-6	69*	43	-19
COc1ccc(OC)c(C(=O)NC2CCSc3ccccc32)c1 (stereo unspecified)	-9	5	-19	18	10	-6
CC(C)c1ccc(-c2nnn(CCC(=O)O)n2)cc1	45*	48	.	-62	?	87*
O=C(NCCCN1CCCCCC1)c1ccc2c(Cl)c3c(nc2c1)CCCC3	-3	20	-23	-9	6	-8
Oc1ccc(-c2nc3cnccn3c2Nc2ccc3c(c2)OCCO3)cc1	4	-34	-46	64*	53	27
COc1ccc(-c2cc(C(=O)Nc3ccc(C)c(N)c3)c3ccccc3n2)cc1	-10	-29	-16	74*	21	-22
COCC(=O)Nc1ccc2c(c1)C(=O)N(C)C[C@H](OC)[C@@H](C)CN(C)[C@@H](C)CO2	.	.	-2	.	.	.
CCOC(=O)C1CCCN(CC(=O)Nc2c(C(=O)OC)[nH]c3ccccc23)C1 (stereo unspecified)	3	6	.	60*	16	-6
Cc1ccc(S(=O)(=O)N(C)Cc2ccc(C(=O)N/N=C/c3ccc(OC(F)F)cc3OC(F)F)cc2)cc1	4	36	.	-1	-15	60*
C=C(C)CN=C1SC(C(=O)Nc2sc3c(c2C(=O)OC)CCC3)C(N)=C1C(N)=O (stereo unspecified)	-10	5	5	.	.	57*
CCn1c(SCC(=O)Nc2ccccc2OC)nc2ccccc2c1=O	-2	0	.	.	.	12
CC=Cc1ccc2n(c1=O)C[C@H]1[C@H](CO)[C@@H](C(=O)NCCCN(C)C)[C@@H]2N1C(=O)c1ccccc1 (mixture of isomers)	.	.	-2	.	.	.
COc1ccccc1-c1nnc(Sc2nc([N+](=O)[O-])nn2C)o1	57*	31	31	32	19	84*
Cc1ccc(Cl)cc1-c1cc(C(=O)NCc2cc(C(F)(F)F)cc(C(F)(F)F)c2)[nH]n1	.	43	.	.	.	61*
O=C(NCC[C@H]1CC[C@H](NC(=O)C2CCCC2)[C@@H](CO)O1)c1cc(Cl)cc(Cl)c1	.	.	12	.	.	.
Cc1ccc(C(=O)/C=C/c2ccccc2[N+](=O)[O-])cc1	-40	-63	-53	135*	91	30
O=C1CCC(C(=O)N2CCCCCC2)CN1CCc1ccc(Cl)cc1 (stereo unspecified)	69*	-41	15	26	-2	6
NS(=O)(=O)c1cccc(NC(=O)c2cc(=O)c3ccccc3o2)c1	2	-7	0	7	-2	3
CN1C(=O)SC(Nc2ccccc2)C1=O (stereo unspecified)	2	-10	18	4	-11	-3
SMILES	EBV LMP1 NFkB	TROY signal inh	LGR2 antag	HSF-1 act	HSF1 inh	TWEAK-Fn14 inh
Cc1sc2nc(C3CC3)nc(SCC(=O)NCc3ccco3)c2c1C	-1	5	4	19	3	7
COCC#Cc1ccc2c(c1)O[C@@H](CN(C)Cc1ccncc1)[C@H](C)CN([C@H](C)CO)S2(=O)=O	.	.	-16	.	.	.
CC(=O)Nc1ccc(/C=N/Nc2nc3ccccc3[nH]2)cc1	0	-60	-22	128*	88	-15
CC(=O)OCC1OC(Nc2cccc(C)c2)C(OC(C)=O)C(OC(C)=O)C1OC(C)=O (stereo unspecified)	53*	-8	3	0	-3	7
COC(=O)[C@H]1[C@H](CO)[C@H]2Cn3c(ccc(/C=C/c4ccccc4)c3=O)[C@H]2N1C(=O)CC1CC1	.	.	-8	.	.	.
CC(=O)Oc1ccc(Cn2cnc3cc4ccccc4cc32)cc1	-6	-68	.	68*	40	-31
C[C@H](CO)N1C[C@H](C)[C@@H](CN(C)Cc2ccc(Oc3ccccc3)cc2)Oc2ccc(NC(=O)Nc3ccc(C(F)(F)F)cc3)cc2CC1=O	.	.	36	.	.	.
C[C@@H]1CN([C@@H](C)CO)C(=O)c2cc(C#Cc3cccc(F)c3)cnc2O[C@H]1CN(C)CC1CCCC1	.	.	-1	.	.	.
CN(C)CCCN(C(=O)CCSc1ccccc1)c1nc2cc3c(cc2s1)OCO3	20	-45	1	-9	-14	31
Cc1ccc(N=Nc2ccc(O)c3ncccc23)cc1	13	-33	.	123*	124	-81
CC1CC(C)CN(C(=O)Nc2ccccc2F)C1 (stereo unspecified)	-4	2	0	-1	-6	-7
CCCNc1nc(N)nc(-c2cc(Cl)ccc2OC)n1	5	2	0	-6	-10	12
CN1CCN(c2ccc(S(=O)(=O)N3CCCCC3)cc2NC(=O)COc2cccc(Cl)c2)CC1	12	-9	5	4	5	1
O=C(Nc1nc2ccccc2c(=O)s1)c1ccco1	10	5	14	15	14	54*
Cc1ccc(COc2ccc(C)nc2[N+](=O)[O-])cc1	-12	-49	-73	75*	30	7
C[C@@H]1CN([C@@H](C)CO)C(=O)c2cc(NC(=O)CCC(F)(F)F)ccc2O[C@@H]1CN(C)Cc1ccc(C(=O)O)cc1	.	.	-6	.	.	.
COc1ccc(S(=O)(=O)N2CCC3(CC2)CN(C(=O)c2cccnc2)[C@@H](CO)c2c3c3ccc(OC)cc3n2C)cc1	.	.	-6	.	.	.
O=C(NC(=S)Nc1cccnc1)c1cc2ccccc2o1	-23	-106	-50	59*	12	-25
COc1ccc(NC(=S)Nc2ccc(OC)cc2OC)c(OC)c1	2	-16	-4	0	0	1
COc1cc(/C=C/c2ccc3cccc(OC)c3n2)c(OC(C)=O)c([N+](=O)[O-])c1	7	50	.	7	-13	28
